This passage reports growth results from PubChem BioAssay (NCI).

Molecules are shown by their SMILES. This is part of a sample that, as a whole, favours compounds with a hit. Of some 83,000 tested, about 20% had one in any assay.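 A percent growth of 40 corresponds to 60% growth inhibition; 0 means no net growth; -100 means all cells died. Active threshold: below 10.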 The source made the active and inactive calls.

This assay relates to HL-60(TB) leukemia. Nature of the assay: NCI-60 one-dose screen, 48 h (100 = growth as untreated, 0 = no growth, -100 = all killed). The settings on record: 10 µM unless noted.
As to `CCCCC(NC(=O)CN1C(=O)/C(=C/C(C)=C/c2ccccc2)SC1=S)C(=O)O` (stereo not drawn), the growth is 113% (inactive). As for `CN(C)CCCN(Cc1ccccc1O)C(=S)Nc1ccc(Cl)cc1`, the figure is 103% (inactive). As for `CC1CCC(C)N(C)C1` (stereo not drawn), the figure is 96.2% (inactive). With `C1CCC(C(CC2CCCCN2)C2CCCCC2)CC1` (stereo not drawn) the figure was 11.1% (inactive). `N#Cc1c(N)nc2c(nnn2-c2cccc(Br)c2)c1N`: the growth was 95.9% (inactive). With `C=C1C(=O)O[C@H]2[C@H]1CC/C(COC(=O)NCc1ccc(Cn3c(=O)sn(-c4ccc(I)cc4)c3=O)cc1)=C\CC[C@@]1(C)O[C@@H]21` the figure was -32% (active); with `CC(C)(C)c1[nH]nc2c1C(c1cc3ccccc3[nH]c1=O)Nc1cc(C(=O)OCc3ccccc3)ccc1N2` (stereo not drawn), 54.5% (inactive). As for `Nc1ccc(C2=NNC(=O)Cc3cc4c(cc32)OCCO4)cc1Cl`, the figure is 7.27% (active); as for `NS(=O)(=O)c1ccc(N2N=C(c3ccc(Br)cc3)CC2c2cn(-c3ccccc3)nc2-c2ccc(Cl)cc2)cc1` (stereo not drawn), 89.6% (inactive). As for `CN1C(=O)C2(SCC(C(=O)NCC(=O)OC(C)(C)C)N2C(=O)C2CCCCC2)c2ccccc21` (stereo not drawn), the figure is 93.7% (inactive). With `C=C1CC[C@@H]2[C@](C)(COC(C)=O)[C@H](OC(C)=O)CC[C@@]2(C)[C@@H]1CC(Nc1ccc(S(=O)(=O)Nc2ccc(Cl)nn2)cc1)C1=CCOC1=O` (stereo partly drawn), the growth was -17.5% (active). As for `CC(CC(=O)c1ccccc1)c1ccccc1` (stereo not drawn), the figure is 102% (inactive); as for `CC[N+](CC)(CCCC(C)[N+]1(Cc2ccccc2)C(C)=CC=C1C)Cc1ccccc1` (stereo not drawn), 37.1% (inactive).
